Measurements: PubChem BioAssay (NCATS)
Activity calls are given as the source filed them. The rule behind the calls is not given here.

tested on: HIV-1 nucleocapsid protein NCp7 (binding to TG oligonucleotide); assay: HIV Nucleocapsid (AID 346); conditions: HIV-1 NC / fluorescein-TGTGTGTG probe, fluorescence polarization;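 note: potency is for inhibitors that block NC binding and lower polarization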
Method in brief: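 Inhibition of nucleocapsid binding to single-stranded 5'-TGTGTGTG probe (10 nM) was measured by fluorescence polarization after 1 hr at room temperature with 100 nM protein under high-salt, zinc-containing, reducing conditions.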
Potency is the fitted concentration of half-maximal effect.

Row | SMILES | Potency
1 | CN1CCN(c2ccnc(-c3ccc(N(C)C)cc3)n2)CC1 | > 20 µM (inactive)
2 | CS(=O)(=O)Nc1cccc(-c2nc(NCc3cccnc3)c3ccccc3n2)c1 | > 20 µM (inactive)
3 | CC(=O)N1CCC2(CC1)CN(Cc1cc(C(F)(F)F)cc(C(F)(F)F)c1)C2 | > 20 µM (inactive)
4 | COCCNc1ncnc2ccc(-c3cccnc3)cc12 | > 20 µM (inactive)
5 | COc1cccc(-c2ccc3ncnc(N(C)Cc4ccco4)c3c2)c1 | > 20 µM (inactive)
6 | COc1ccccc1CN1CCCC2(CCN(C(=O)c3cc(C(F)(F)F)cc(C(F)(F)F)c3)CC2)C1 | > 20 µM (inactive)
7 | COc1ccc(C(=O)N2CCC3(CCN(Cc4ccccc4)CC3)CC2)cc1 | > 20 µM (inactive)
8 | Cc1cccc(CNc2ccnc(-c3ccccc3CN(C)C)n2)c1 | > 20 µM (inactive)
9 | Cc1noc(C)c1-c1nccc(NCc2cccnc2)n1 | > 20 µM (inactive)
10 | CNc1nc(-c2c(C)noc2C)nc2ccccc12 | > 20 µM (inactive)
11 | O=C(c1ccco1)N1CCC2(CC1)CN(c1cccc(-c3ccccc3)c1)C2 | > 20 µM (inactive)
12 | O=C(c1ccco1)N1CCC2(CCCN(c3ccncc3)C2)CC1 | > 20 µM (inactive)
13 | COc1ccccc1-c1cc(-n2ccnc2)ncn1 | > 20 µM (inactive)
14 | COc1ccccc1CNc1ncncc1-c1ccccc1C | > 20 µM (inactive)
15 | Cn1c(=O)c(-c2ccc(F)c(F)c2)nc2cncnc21 | > 4 µM (inactive)
16 | COCCn1c(=O)c(CCc2ccccc2)nc2cncnc21 | > 20 µM (inactive)
